Assay outcomes from PubChem.
HEK293 tox = cytotoxic compounds in HEK 293 cells | Potency, µM (highest dose often 115 µM), for the others: at the top dose activity change, negative = cytotoxicity, hits mostly inhibitors | HEK 293 viability, ATP luminescence (CellTiter-Glo), 48-72 h | hit rate 6.6% among 94,000 | AID 1345083; also: nearly all actives have a fitted effect of over 60% in size
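Luminescence from cellular ATP, measured with CellTiter-Glo, indicates HEK 293 viability. Cells plated at 250 cells/well are treated with compound for 48 or 72 hr at 37 degree Celsius before reagent addition.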
SNCA expr inh = reduces expression of the alpha-synuclein gene; HEK-293 SNCA-luciferase knock-in, luminescence, 24 h; Potency, µM (titrated, usually from 57.2 µM), inactives show at the highest dose activity change, negative = inhibition, usual class: inhibitors; hit rate 0.17% among 140,000; AID 1671194;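 also: plate controls were DMSO cells for no effect and cell-free wells for full effect; nearly all actives have a fitted effect of over 45% in size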
Luciferase inh = inhibitors of firefly (Photinus pyralis) luciferase; purified P. pyralis luciferase, luminescence, biochemical; Potency, µM (highest dose often 115 µM), hits mostly inhibitors; hit rate 2.5% among 76,000; also: nearly all actives have a fitted effect of over 65% in size
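Luminescence read by CCD imaging after purified firefly luciferase (10nM final) was added to substrate buffer holding 10uM D-luciferin and 10uM ATP, pH 7.5, pre-dosed with compound.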
3T3 cytotox = cytotoxic compounds in NIH 3T3 cells. Potency, µM (series often up to 96.7 µM), without a hit: at the top dose activity change, negative = cytotoxicity, most hits filed as inhibitors. AID 1345082. NIH 3T3 viability, CellTiter-Glo ATP luminescence, 48-72 h. hit rate 4.3% among 94,000; also: nearly all actives have a fitted effect of over 55% in size
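Cells were seeded at 400 per well, treated with pin-transferred compound, and kept 48 or 72 hr at 37 °C before CellTiter-Glo addition and luminescence imaging of cellular ATP.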
hNpr1 antagonist = human Npr1 receptor antagonism; P16066; HEK293 hNpr1 GloSensor cGMP, ANP-stimulated luminescence; Potency, µM (doses to about 46.3 µM), for the others: top-dose activity change, negative = inhibition, most hits filed as inhibitors; hit rate 1.6% among 76,000; AID 1347048; calls by dose curve; also: nearly all actives have a fitted effect of over 60% in size
Target sequence (P16066 whole entry, looked up): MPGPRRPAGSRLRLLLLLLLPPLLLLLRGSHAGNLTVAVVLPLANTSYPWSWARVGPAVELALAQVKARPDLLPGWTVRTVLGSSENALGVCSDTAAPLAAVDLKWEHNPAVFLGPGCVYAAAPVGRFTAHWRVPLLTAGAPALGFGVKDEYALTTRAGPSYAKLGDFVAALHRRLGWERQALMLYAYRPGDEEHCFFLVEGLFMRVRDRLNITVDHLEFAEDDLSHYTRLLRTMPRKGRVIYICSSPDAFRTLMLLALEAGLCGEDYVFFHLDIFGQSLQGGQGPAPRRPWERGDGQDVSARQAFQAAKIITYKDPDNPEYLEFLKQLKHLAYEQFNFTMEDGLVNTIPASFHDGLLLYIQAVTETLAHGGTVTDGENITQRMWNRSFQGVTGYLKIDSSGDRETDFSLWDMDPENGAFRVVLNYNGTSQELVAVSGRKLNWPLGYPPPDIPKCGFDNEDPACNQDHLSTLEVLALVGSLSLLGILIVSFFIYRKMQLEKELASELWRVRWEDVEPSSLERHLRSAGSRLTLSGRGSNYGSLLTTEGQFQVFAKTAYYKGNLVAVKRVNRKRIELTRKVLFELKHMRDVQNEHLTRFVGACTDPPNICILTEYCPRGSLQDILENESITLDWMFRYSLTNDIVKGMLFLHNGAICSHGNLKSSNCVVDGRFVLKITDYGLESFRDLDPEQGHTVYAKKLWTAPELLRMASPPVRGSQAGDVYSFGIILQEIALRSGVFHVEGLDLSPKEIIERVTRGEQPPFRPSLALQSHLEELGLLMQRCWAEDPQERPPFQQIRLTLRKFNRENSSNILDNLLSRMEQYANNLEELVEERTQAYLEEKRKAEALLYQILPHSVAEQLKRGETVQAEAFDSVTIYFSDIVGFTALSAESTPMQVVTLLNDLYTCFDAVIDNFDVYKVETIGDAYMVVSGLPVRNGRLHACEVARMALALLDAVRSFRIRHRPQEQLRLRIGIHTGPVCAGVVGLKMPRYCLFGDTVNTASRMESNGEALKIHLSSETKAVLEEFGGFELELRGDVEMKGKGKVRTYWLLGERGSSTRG
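Compound pre-incubated 30 min at room temperature on GloSensor-loaded HEK293 cells stably carrying hNpr1 and the pGS-40F cGMP biosensor. Stimulation uses hNppA at 0.1 nM final; luminescence is taken at baseline and 20 min post-agonist.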
HEK293 viab = reduces viability of HEK-293 SNCA reporter cells; hit rate 0.12% among 150,000; Potency, µM (series often up to 57.1 µM), inactives show at the top dose activity change, negative = cytotoxicity, most hits filed as cytotoxic; HEK-293-SNCA-luc viability, GF-AFC fluorescence, 24 h;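 also: 0% = DMSO-treated cells and -100% = medium-only wells without cells; nearly all actives have a fitted effect of over 30% in size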
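HEK-293-SNCA-luc cells (1500/well) plated 24 h, then exposed 24 h to a dilution series; GF-AFC added 30 min at 37C, fluorescence 405/540 nm; normalised to medium-only and DMSO wells, Hill fit.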
An asterisk follows results filed as active; i = inactive; ? = inconclusive; / = no result given; [ ] = dose if it differs, or a comment. A selection: hits, their analogues and other compounds. The true share with any hit is near 7.4%. Unless noted, calls follow the shape of the dose curve; as a rule, active = well fitted curve in the direction sought with a large enough effect; inconclusive = small, poorly fitted or top-dose-only effect, or another doubt; inactive = no such curve, though single readings can be large; an effect the other way counts as inactive or inconclusive. Unless noted, % is scaled to controls: 0 for no effect and ±100 for the full control effect; potency is read from the fitted curve at half-maximal effect.

SMILES	HEK293 tox	SNCA expr inh	Luciferase inh	3T3 cytotox	hNpr1 antagonist	HEK293 viab
Cc1cc(C)n(Cc2ccc(C(=O)NCC3CCCCC(=O)N3)o2)n1 (stereo unspecified)	-9%	3%	/	-20%	/	12%
O=C(NC1CCCCC1)N1c2ccccc2CC1c1noc(C2CCOCC2)n1 (stereo unspecified)	-21%	24%	i	-14%	2%	-15%
C=CCn1cc2c3c(cccc31)[C@H](CC(C)C)N[C@H](C(=O)NCCN1CCOCC1)C2	89µM*	-10%[87.6 µM]	i	?	-1%[70.6 µM]	-23%[87.6 µM]
CCc1ccc(N2CC(c3noc(-c4cccc(OC)c4OC)n3)CC2=O)cc1 (stereo unspecified)	79µM*	0%	i	28µM*	3%	6%
O=C(NC1CCN(c2nccc(Nc3ccccc3F)n2)CC1)c1cccc(Cl)c1	?	-6%	/	32µM*	/	-11%[12.5 µM]
CNC(=O)c1cc(C2CC2)nc2c1c(C1CCCN(C(=O)N(C)C)C1)nn2C (stereo unspecified)	-15%	/	/	-22%	/	/
O=C(c1ccccc1Cl)N1CCN(CCCn2nc3n(c2=O)CCCC3)CC1	-12%	/	/	-23%	/	/
Cc1ccc(CNC(=O)CN2C(=O)C(c3ccccc3)=NC23CCCCC3)cc1	?	8%	i	?	-6%	-4%[12.5 µM]
COc1cccc(C(=O)N2CC(Oc3ccc(-c4nc(-c5ccccc5)no4)cc3)C2)c1	22µM*	4%	i	?	-10%	-23%
COc1ccccc1-c1ccc(CN2CCC(NC(=O)c3ccccn3)C2)cc1 (stereo unspecified)	?	10%	/	?	/	-7%[12.5 µM]
COc1ccc(-c2noc(CCCC(=O)N3CCCn4nc(-c5ccc(F)cc5)cc4C3)n2)cc1OC	32µM*	-19%	/	?	/	?
CC1=NS(=O)(=O)N(C)C=C1C(=O)OCc1nc(-c2ccc(Cl)cc2)no1	?	54%	?	-29%	10µM*	1%
O=[S+]([O-])(Nc1cccnc1)c1ccc2c(c1)OCCN(Cc1ccsc1)C2	?	0%[87.6 µM]	i	?	?	5%[87.6 µM]
CCOc1cccc(Nc2nn(-c3ccc(OC(F)(F)F)cc3)nc2C(C)=O)c1	/	18%	/	/	/	5%
Cc1ccc(Nc2ccnc(N3CCCC(C(=O)NCc4ccccc4F)C3)n2)cc1 (stereo unspecified)	10µM*	?	/	14µM*	/	-24%[12.5 µM]
Cc1ccc(NC(=O)C2CCN(C(=O)c3ncn4c3COC(c3ccc(F)cc3)C4)CC2)cc1C (stereo unspecified)	13%	33%	35µM*	i	1%	-12%
O=C(c1ncn[nH]1)N1C[C@@H](COCC2CC2)[C@H](c2ccccn2)C1	?	0.79µM*	i	-12%	3%	-24%
COc1ccc(-c2ccc3ncc(Nc4ccccc4)n3n2)cc1OC	35µM*	22%[87.6 µM]	i	20µM*	1%[70.6 µM]	?
O=C(c1nc(-c2ccc(Cl)cc2)c2cnccn12)N1CCOCC1	?	3%[87.6 µM]	i	-25%[138 µM]	20%[70.6 µM]	6%[87.6 µM]
O=C1NCc2ccccc2CC12CCN(C/C=C/c1ccccc1)CC2	?	15%	/	?	/	-7%
COCCn1ccc2c(C3=CCOCC3)nc(-c3cccc4cn[nH]c34)cc21	79µM*	6%[87.6 µM]	i	?	-16%[70.6 µM]	-23%[87.6 µM]
COC(=O)[C@H](Cc1ccc(OC)cc1)NC(=O)[C@@H]1CN(C(=O)NC(C)C)CCN1S(C)(=O)=O	3%	26%	i	-7%	-2%	1%
COc1ccc(-c2cc(C(=O)NC3CCC3)c3cnn(C)c3n2)cc1	-30%[172 µM]	/	/	-24%[138 µM]	/	/
CNC(=O)CCn1ncc2cc(OCc3ccccc3-c3ccccc3F)ccc21	100µM*	-17%[87.6 µM]	?	79µM*	-20%[70.6 µM]	-11%[87.6 µM]
Cc1ccc(C(=O)N2CCC(C(=O)N3CCC(c4nc5ncccc5[nH]4)CC3)CC2)cc1	2%	-1%	/	-6%	/	-4%
SMILES	HEK293 tox	SNCA expr inh	Luciferase inh	3T3 cytotox	hNpr1 antagonist	HEK293 viab
CC(C)c1ccc(CC(=O)N2CCCc3ncc(C(=O)NCCN(C)C)cc32)cc1	?	-13%[87.6 µM]	i	100µM*	5%[70.6 µM]	-13%[87.6 µM]
Cc1cc(C)cc(NC(=O)c2ccc3c(c2)N(C)C2CCCN2C3=O)c1 (stereo unspecified)	71µM*	65%	i	-26%	9%	-11%[12.5 µM]
Cc1noc2c(N3CCOCC3)cc(-c3ccsc3)nc12	?	17%[87.6 µM]	i	28µM*	4%[70.6 µM]	-19%[87.6 µM]
COCCCn1c(=O)c(C(=O)NCCCc2ccccc2)nc2cccnc21	4%	8%	/	-15%	/	-15%
O=C(NC1CCCCC1)c1ccc2nnc(Cc3ccco3)n2c1	0%[172 µM]	9%[87.6 µM]	/	-13%[138 µM]	/	5%[87.6 µM]
CN1C(=O)c2cccn2CC1C(=O)Nc1ccc(F)cc1 (stereo unspecified)	3%	11%	/	-8%	/	-8%
COc1ccc(C(=O)N2CCN(C(=O)c3nnn4c3COC(c3ccc(F)cc3)C4)CC2)cc1 (stereo unspecified)	?	?	i	?	-16%	-1%
CC(=O)Nc1cccc(-c2cc3c(ccn3Cc3ccncc3)c(N3CCOCC3)n2)c1	-18%[172 µM]	6%[87.6 µM]	i	?	2%[70.6 µM]	9%[87.6 µM]
O=C(NCCn1cccc1-c1nc(-c2ccccc2)no1)c1ccc(F)c(Cl)c1	45µM*	6%	i	?	-14%	-20%
Cc1nn2c(c1-c1ccccc1C(C)C)N([S+](=O)([O-])c1ccc(C(C)C)cc1)CCC2	40µM*	-22%[87.6 µM]	i	22µM*	?	-14%[87.6 µM]
CC(C)c1cc(C(=O)N2CCn3nc(C(=O)Nc4ccccc4)cc3C2)n[nH]1	?	-10%	?	?	13µM*	-12%
Cc1ccc([S+](=O)([O-])NC2CCN(Cc3cccc(-c4ccc(F)c(F)c4)c3)CC2)cc1	22µM*	-37%	/	16µM*	/	-27%
Cc1cc(OCCCS(C)(=O)=O)cc(C)c1-c1cccc(COc2ccc(C3=CC(=O)NS3=O)cc2)c1 (stereo unspecified)	/	/	/	/	/	8%
